The panel holds about 79,000 compounds, 15% with a hit somewhere; the sample as a whole holds those more often. Calls of active or inactive are those of the source. Cut-off read from the data, not from the text of the source: active = growth inhibition above about 70%; inactive = the rest.
Tests used:
[1] = NCI Yeast Anticancer Drug Screen. Data for the rad52 strain (AID 147);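 note: 0% = growth of vehicle-treated control cultures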; details: S. cerevisiae rad52 mutant growth inhibition, active compounds read high
Summary of the method: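 Yeast strain carrying a DNA damage repair alteration was exposed to test compounds. Growth inhibition was measured relative to vehicle-treated controls.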

[2] = NCI Yeast Anticancer Drug Screen. Data for the wt1 strain (AID 149);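 note: 0% = growth of vehicle-treated wt1 cultures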; details: S. cerevisiae wt1 strain (SPY 50644) growth inhibition, active compounds read high
Summary of the method: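 Readout: yeast growth inhibition, normalised to vehicle controls, in the wt1 strain exposed to test compounds.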

[3] = NCI Yeast Anticancer Drug Screen. Data for the mgt1 strain (AID 153); details: S. cerevisiae mgt1 mutant growth inhibition, active compounds read high
Summary of the method: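 Yeast mgt1 strain (DNA repair/cell-cycle alteration panel) exposed to compounds; growth inhibition measured relative to vehicle-treated controls.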

[4] = NCI Yeast Anticancer Drug Screen. Data for the rad50 strain (AID 155);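 note: 0% = growth of vehicle-only cultures of the same strain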; details: S. cerevisiae rad50 strain growth inhibition, active compounds read high
Summary of the method: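 Compounds were tested on a yeast strain with an engineered DNA damage repair alteration; the reported value is growth inhibition normalised to vehicle treatment.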

[5] = NCI Yeast Anticancer Drug Screen. Data for the mec2-1 strain (AID 157); details: S. cerevisiae mec2-1 strain, active compounds read high
Summary of the method: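 mec2-1 yeast strain, carrying an alteration in DNA damage repair or cell cycle control, was exposed to compounds; growth inhibition was measured relative to vehicle-treated controls.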

[6] = NCI Yeast Anticancer Drug Screen. Data for the rad14 strain (AID 159);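 note: 0% = growth of vehicle-treated control cultures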; details: S. cerevisiae rad14 strain growth inhibition, active compounds read high
Summary of the method: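 Compound-treated yeast with a defined DNA-repair lesion; growth inhibition normalised to vehicle-treated cultures.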

[7] = NCI Yeast Anticancer Drug Screen. Data for the sgs1 mgt1 strain (AID 161);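 note: 0% = growth of cultures given vehicle only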; details: S. cerevisiae sgs1 mgt1 strain, active compounds read high
Summary of the method: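 Compounds are added to genetically altered yeast, and growth is compared with cultures given vehicle alone to give percent inhibition.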

[8] = NCI Yeast Anticancer Drug Screen. Data for the CLN2oe strain (AID 163);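 note: 0% = growth of vehicle-only control cultures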; details: S. cerevisiae CLN2oe strain, active compounds read high
Summary of the method: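 Yeast cells carrying a defined cell-cycle control alteration were exposed to test compounds. Growth inhibition was scored against vehicle-treated control cultures.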

[9] = NCI Yeast Anticancer Drug Screen. Data for the cln2 rad14 strain (AID 165);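 note: 0% = growth equal to vehicle treated cultures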; details: S. cerevisiae cln2 rad14 strain, active compounds read high
Summary of the method: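 Yeast carrying cln2 and rad14 alterations (cell cycle control and DNA damage repair) were exposed to compounds. Growth inhibition was measured against vehicle-treated controls.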

[10] = NCI Yeast Anticancer Drug Screen. Data for the bub3 strain (AID 167); details: S. cerevisiae bub3 mutant strain, active compounds read high
Summary of the method: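 Growth of a checkpoint-deficient yeast mutant is measured after compound exposure. Values represent inhibition relative to vehicle.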

[11] = NCI Yeast Anticancer Drug Screen. Data for the wt2 strain (AID 169);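 note: 0% = growth of vehicle-treated yeast cultures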; details: S. cerevisiae wt2 strain growth inhibition, active compounds read high
Summary of the method: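 Yeast cells were exposed to test compounds, and growth inhibition was measured relative to vehicle-treated controls.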

[12] = NCI Yeast Anticancer Drug Screen. Data for the mlh1 strain (AID 171);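 note: 0% = growth of vehicle-treated control cultures of the same strain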; details: S. cerevisiae mlh1 strain growth inhibition, active compounds read high
Summary of the method: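 Yeast carrying a defined genetic alteration in DNA damage repair or cell cycle control were exposed to test compounds. Growth inhibition was measured relative to vehicle-treated controls.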

[13] = NCI Yeast Anticancer Drug Screen. Data for the sgs1 strain (AID 173);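 note: 0% = growth of vehicle-only control cultures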; details: S. cerevisiae sgs1 mutant, active compounds read high
Summary of the method: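 Yeast mutant strains carrying defined defects in DNA damage repair or cell cycle control were exposed to test compounds. Growth inhibition was scored against vehicle-treated controls.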

[14] = NCI Yeast Anticancer Drug Screen. Data for the mlh1 rad18 strain (AID 175); details: S. cerevisiae mlh1 rad18 strain growth inhibition, active compounds read high
Summary of the method: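 Growth inhibition of the yeast strain was measured after compound exposure and expressed relative to vehicle-treated controls. The strain carries defined defects in DNA damage repair.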

[15] = NCI Yeast Anticancer Drug Screen. Data for the rad18 strain (AID 177); details: S. cerevisiae rad18 mutant growth inhibition, active compounds read high
Summary of the method: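 Yeast carrying a defined DNA damage repair alteration were exposed to compounds. Growth inhibition was expressed relative to vehicle-treated controls.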

[16] = NCI Yeast Anticancer Drug Screen. Data for the rad50EPP+ strain (AID 151);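 note: 0% = growth of vehicle-treated control cultures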; details: S. cerevisiae rad50 mutant strain, active compounds read high
Summary of the method: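 Yeast strain carrying rad50 alteration (rad50EPP+) exposed to compounds; growth inhibition measured relative to vehicle-treated controls.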

[17] = at 5.0 µM (retest, dose inferred, filed as 0.5)
[18] = at 50.0 µM (retest, dose inferred, filed as 5.0)

Measured: growth inhibition

O=C(/C=C(/c1ccccc1)N1CCCCC1)c1ccccc1
active: [1]; at 100.0 µM 98% | [2]; at 100.0 µM 94% | [3]; at 100.0 µM 87% | [4]; [18] 92% | [4]; at 50.0 µM 90.3% | [4]; at 100.0 µM 97% | [5]; [18] 84% | [5]; at 100.0 µM 82% | [6]; at 100.0 µM 98% | [7]; [18] 94% | [7]; at 50.0 µM 82.1% | [8]; at 100.0 µM 97% | [9]; [18] 79% | [10]; [18] 99% | [10]; at 100.0 µM 94% | [11]; at 100.0 µM 95% | [12]; at 100.0 µM 96% | [13]; at 100.0 µM 97% | [14]; [18] 99% | [14]; at 50.0 µM 89.3% | [15]; at 100.0 µM 97%
inactive: [1]; at 1.2 µM 0% | [1]; at 3.7 µM 3% | [1]; at 11.0 µM 5% | [1]; at 33.0 µM 13% | [2]; at 1.2 µM -1% | [2]; at 3.7 µM 4% | [2]; at 11.0 µM 1% | [2]; at 33.0 µM 9% | [3]; at 1.2 µM -3% | [3]; at 3.7 µM -2% | [3]; at 11.0 µM 0% | [3]; at 33.0 µM 10% | [4]; at 1.2 µM -1% | [4]; at 3.7 µM -1% | [4]; [17] 0% | [4]; at 11.0 µM 5% | [4]; at 33.0 µM 11% | [5]; at 1.2 µM -4% | [5]; at 3.7 µM -5% | [5]; [17] -12% | [5]; at 11.0 µM -3% | [5]; at 33.0 µM 7% | [5]; at 50.0 µM 53% | [6]; at 1.2 µM 3% | [6]; at 3.7 µM 6% | [6]; at 11.0 µM 9% | [6]; at 33.0 µM 30% | [7]; [17] 44% | [8]; at 1.2 µM -6% | [8]; at 3.7 µM -7% | [8]; at 11.0 µM -3% | [8]; at 33.0 µM -4% | [9]; [17] 14% | [9]; at 50.0 µM 46% | [10]; at 1.2 µM 2% | [10]; at 3.7 µM 3% | [10]; [17] 34% | [10]; at 11.0 µM 7% | [10]; at 33.0 µM 19% | [10]; at 50.0 µM 54.8% | [11]; at 1.2 µM -1% | [11]; at 3.7 µM 1% | [11]; at 11.0 µM 1% | [11]; at 33.0 µM 15% | [12]; at 1.2 µM -4% | [12]; at 3.7 µM -1% | [12]; at 11.0 µM -3% | [12]; at 33.0 µM 5% | [13]; at 1.2 µM -1% | [13]; at 3.7 µM -1% | [13]; at 11.0 µM 3% | [13]; at 33.0 µM 20% | [14]; [17] 55% | [15]; at 1.2 µM -2% | [15]; at 3.7 µM 1% | [15]; at 11.0 µM 3% | [15]; at 33.0 µM 9%

CCOC(=O)c1[nH]n(-c2ccccc2)c(=O)c1C=NC(=S)C(N)=S
inactive: [1]; at 1.2 µM 24% | [1]; at 3.7 µM 21% | [1]; at 11.0 µM 30% | [2]; at 1.2 µM 19% | [2]; at 3.7 µM 8% | [2]; at 11.0 µM 25% | [2]; at 33.0 µM 29% | [16]; at 1.2 µM -3% | [16]; at 3.7 µM -23% | [16]; at 11.0 µM 5% | [16]; at 33.0 µM 30% | [16]; at 100.0 µM 69% | [4]; at 1.2 µM 8% | [4]; at 3.7 µM 29% | [4]; [17] -36% | [4]; at 11.0 µM 31% | [4]; [18] 19% | [5]; at 1.2 µM 5% | [5]; at 3.7 µM 5% | [5]; [17] -22% | [5]; at 11.0 µM -12% | [6]; at 1.2 µM -15% | [6]; at 3.7 µM -15% | [6]; at 11.0 µM -11% | [7]; [17] -4% | [7]; [18] 13% | [8]; at 1.2 µM -8% | [8]; at 3.7 µM -7% | [8]; at 11.0 µM 2% | [8]; at 33.0 µM 35% | [9]; [17] -4% | [9]; [18] 12% | [10]; at 1.2 µM -8% | [10]; at 3.7 µM -4% | [10]; [17] -27% | [10]; at 11.0 µM -8% | [10]; at 33.0 µM 8% | [10]; at 50.0 µM 60.2% | [11]; at 1.2 µM -2% | [11]; at 3.7 µM 0% | [11]; at 11.0 µM 7% | [11]; at 33.0 µM 46% | [12]; at 1.2 µM 22% | [12]; at 3.7 µM 16% | [12]; at 11.0 µM 43% | [14]; [17] -3% | [15]; at 1.2 µM 0% | [15]; at 3.7 µM -4% | [15]; at 11.0 µM 2% | [15]; at 33.0 µM 67%
active: [1]; at 33.0 µM 71% | [1]; at 100.0 µM 97% | [2]; at 100.0 µM 98% | [4]; at 33.0 µM 90% | [4]; at 50.0 µM 87.5% | [4]; at 100.0 µM 97% | [5]; at 33.0 µM 96% | [5]; [18] 88% | [5]; at 50.0 µM 90.7% | [5]; at 100.0 µM 97% | [6]; at 33.0 µM 95% | [6]; at 100.0 µM 97% | [7]; at 50.0 µM 91% | [8]; at 100.0 µM 97% | [9]; at 50.0 µM 90.4% | [10]; [18] 92% | [10]; at 100.0 µM 97% | [11]; at 100.0 µM 98% | [12]; at 33.0 µM 96% | [12]; at 100.0 µM 97% | [14]; [18] 92% | [14]; at 50.0 µM 86.3% | [15]; at 100.0 µM 97%
